# Assay results taken from ChEMBL document CHEMBL4888484, “Replenishing the malaria drug discovery pipeline: Screening and hit evaluation of the MMV Hit Generation Library 1 (HGL1) against asexual blood stage Plasmodium falciparum ,using a nano luciferase reporter read-out” (2022).
# The campaign covered roughly 4,800 compounds. About 420 (8.8%) showed an effect of 50% or more. Many of the other results were omitted from the sample, so strong results are more common in it than they were.
# Test system: Plasmodium falciparum
# Test: Confirmatory screen in NF54 nanoGlo assay, in single point, at 2uM, 72h
# Type: functional, Erythrocyte
# Conditions: timepoint 72 hour
row,SMILES,% Inhibition
1,COc1cc(OC)cc(C2(O)CCN(C(=O)CCc3ccccc3F)CC2)c1,-10%
2,Cc1ccc(C(=O)N2CC(n3cnnc3C)C2)cc1F,-19%
3,FCCn1ncnc1CN1CCCCC[C@H]1C1CCCCC1,4%
4,Cn1ccc(CN2CCN(c3ccccc3)CC2)n1,1%
5,NCc1cccc(C(=O)N2CCc3cc4ccc3[C@@H]2c2cccc(c2)OCCCNC(=O)c2cc(ccc2O)O4)c1,93%
6,CN(C)CCNCc1ccc(Cl)c(Cl)c1,-11%
7,CC(C)n1ccc(CN2CCC[C@H](c3cc(C(F)(F)F)[nH]n3)C2)n1,-9%
8,CC(=O)N(CC[C@]1(Cc2ccccc2Cl)CCOC(C)(C)C1)Cc1ccc(F)cc1,0%
9,COc1ccc(-c2cc(-c3ccccc3)nc(N3CCC(C)CC3)n2)cc1,50%
10,C[C@@H]1CN(C[C@@H]2CN(CCOCc3ccccc3)C[C@@H]2CO)C[C@H](C)O1,-5%
11,CCc1cc(C(=O)N2CCCCCC2)c2c(C3CC3)nn(-c3ccc(F)cc3)c2n1,0%
12,O=C(Nc1ccc(C(F)(F)F)cc1)N1CCN(CC(O)C2CCCO2)CC1 (centres undefined),4%
13,Cc1ccc(C(=O)N2CCCC23CCC3)nn1,-11%
14,Cc1noc(C)c1CC(=O)Nc1cccc(-c2nnco2)c1,3%
15,COc1ccc(CC(=O)N(c2ccccc2)c2ccccc2)cc1,21%
16,CC(C)CCNC(=O)c1cnn2c3c(cnc12)CCCC3,-6%
17,O=C(Nc1[nH]c(=O)ncc1F)c1cccc2ccccc12,84%
18,O=C(CNC(=O)OCc1ccccc1)Nc1ccc(F)cc1,-12%
19,CCCC(=O)N1CCN(c2c(C)n(-c3ccccc3)c(=O)n(C)c2=O)CC1,2%
20,CCCN1C(=O)c2ccccc2N2C(=O)CC[C@@]12C(=O)Nc1ccccc1,91%
21,Cc1ccc(Oc2ccccc2CNC(=O)[C@@H]2CCC(=O)N2)cc1,-6%
22,Brc1ccc(NCc2[nH]nnc2-c2ccccc2)cc1,2%

row,SMILES,% Inhibition
1,OCCNCc1c(Cl)cccc1Cl,-1%
2,Cc1nn(-c2nc3ccccc3[nH]2)c(O)c1CCC(C)C,68%
3,COc1ccc(-n2nc(C)c(Cc3ccc(Cl)cc3)c2O)cc1,0%
4,C[C@H](Nc1nc(N2CCCCC2)nc2ccccc12)c1ccccc1,-1%
5,c1cncc(CN2CCN(C3CCCCCC3)CC2)c1,3%
6,NC(=O)c1ccc(C(F)(F)F)n(CC(=O)N(Cc2ccc(F)cc2)C2CCCCC2)c1=O,-6%
7,COc1ccc(CN(Cc2ccncc2)CC2CCN(C3CCN(C)CC3)CC2)c(F)c1,85%
8,COCCN(CC1CN(Cc2cccs2)CC1c1cccc(F)c1)C(=O)C(C)C (centres undefined),-3%
9,CCc1ccccc1NC(=O)c1sccc1S(=O)(=O)N1CCc2ccccc2C1,2%
10,O=C(Cc1c(Cl)cccc1Cl)N1CC[C@]2(CCOC2)C1,-8%
11,CC1CN(C(=O)COc2ccc3oc4ccccc4c3c2)CC(C)O1 (centres undefined),-3%
12,CCOC(=O)n1c(=O)[nH]c2ccc(Br)cc21,-10%
13,NS(=O)(=O)c1ccc(-c2noc(C3(c4cccc(F)c4)CCC3)n2)cc1,-9%
14,N#CCC(=O)Nc1nc(-c2ccc(Oc3ccccc3)cc2)cs1,-4%
15,O=C(NCc1cccnc1)c1cnn2c3c(cnc12)CCCC3,-4%
16,O=S(=O)(Nc1nncs1)c1cccs1,-10%
17,CC(=O)Nc1ccc(-c2cn3c4ccccc4ccc3[n+]2C)cc1,76%
18,Cc1cccc(C(=O)Nc2nc3cc4sc(NC(=O)c5cccc(C)c5)nc4cc3s2)c1,7%
19,O=C(Nc1cccc(Oc2c(F)c(F)c(-c3c(F)c(F)c(Oc4cccc(NC(=O)c5ccccc5)c4)c(F)c3F)c(F)c2F)c1)c1ccccc1,5%
20,C[C@@H](NC(=O)Nc1ccc(Cl)c(Cl)c1)C(=O)O,5%
21,CC[N+](CC)(CC(=O)OC1CC2CCC1(C)C2(C)C)CC(=O)OC1CC2CCC1(C)C2(C)C (centres undefined),83%
22,CC(C)(C)OC(=O)N1CCc2ncn(Cc3ccc(F)cc3)c(=O)c2C1,-7%

row,SMILES,% Inhibition
1,NC(=O)CN1CCC2(CC1)NC(c1ccc(OC(F)(F)F)cc1)=NO2,0%
2,Cc1oc(-c2ccn[nH]2)cc1S(=O)(=O)Nc1ccc(F)c(Cl)c1,40%
3,CS(=O)(=O)N1C[C@@H]2CCCN2c2cc(C(F)(F)F)ccc21,4%
4,O=C1NC(=O)[C@]2(CCOc3ccc(F)cc32)N1,-3%
5,Cc1noc(Cl)c1CC(=O)N1CCCC(C)(C)CC1,38%
6,CC1NC2(C(=O)N(Cc3ccc(F)cc3)c3ccccc32)C2C(=O)N(c3cccc4ccccc34)C(=O)C12 (centres undefined),4%
7,O=c1[nH]c(=O)n(S(=O)(=O)c2ccccc2)cc1F,92%
8,Cc1cc(C)n2c(=O)c3ccccc3nc2c1C#N,-5%
9,C[C@H]1CCC[C@@H](NCCc2ccccc2)CCC/C=C/c2cc(O)cc(O)c2C(=O)O1,77%
10,CC1(C)NC(=O)CC[C@@H]1NC1CC(c2cccc(F)c2)C1 (some centres undefined),5%
11,CN(C(=O)C(C)(C)Nc1ncc(C(F)(F)F)cc1Cl)c1ccc(Cl)cc1,35%
12,COc1ccc(C)c2sc(N(CCCn3ccnc3)C(=O)Cc3ccc(F)cc3)nc12,79%
13,c1ccc(CCNc2nc(-c3ccccn3)cs2)cc1,12%
14,Cc1cc([C@H](Nc2ccccn2)c2ccccc2)c(NC(=O)c2ccccc2)s1,4%
15,C=CCN1CCN(c2nccn3nc(-c4ccc(Cl)cc4)cc23)CC1,-3%
16,O=C(c1ccccc1)c1c[nH]c2c(F)cc(F)cc2c1=O,-5%
17,CC(C)(C)OC(=O)N1CCC[C@H]1C(=O)n1ccnc1,-2%
18,Brc1cccc(-c2ccc(-c3cc(-c4ccccc4)nnc3-c3ccccc3)o2)c1,31%
19,Cc1nn(C)c(Cl)c1NC(=O)OCc1ccc(F)cc1,-4%
20,COc1ccc(F)c(NC(=O)N(CCO)C(C)C)c1,5%
